Sampled rows, rich in hits. Any-hit rate of the full collection: about 2.4%.
D2 ag-1 = HTS Assay for Allosteric Agonists of the Human D2 Dopamine Receptor: Primary Screen for Agonists | D(2) dopamine receptor (Homo sapiens), P14416 | HEK293 T-REx D2 cells, calcium flux agonist mode | activation, % at 2 µM | actives 0.53% (n = 340,000) | AID 485358, 2010;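 active means activation over 3 SD above normal in the single-dose calcium agonist read, cut at about 30% in these data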; further: 0% is about no effect
Target sequence (P14416 whole entry, looked up): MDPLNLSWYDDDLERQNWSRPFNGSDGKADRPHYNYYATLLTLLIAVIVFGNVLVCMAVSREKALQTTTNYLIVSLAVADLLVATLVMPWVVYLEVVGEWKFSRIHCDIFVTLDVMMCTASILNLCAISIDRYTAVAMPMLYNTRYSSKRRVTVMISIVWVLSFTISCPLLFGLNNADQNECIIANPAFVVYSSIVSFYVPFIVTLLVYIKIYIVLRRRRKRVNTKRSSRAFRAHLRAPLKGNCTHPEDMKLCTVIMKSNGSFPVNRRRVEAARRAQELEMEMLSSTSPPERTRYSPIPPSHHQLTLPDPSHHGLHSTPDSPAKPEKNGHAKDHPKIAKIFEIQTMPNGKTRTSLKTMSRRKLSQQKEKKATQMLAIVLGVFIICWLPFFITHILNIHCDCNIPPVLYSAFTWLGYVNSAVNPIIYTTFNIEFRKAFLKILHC
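Agonism is scored from calcium flux in a force-coupled, inducible HEK293 cell line expressing D2, read kinetically for 180 s after compound addition against dopamine controls.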
D2 antagonist = HTS Assay for Allosteric Antagonists of the Human D2 Dopamine Receptor: Primary Screen for Antagonists. D(2) dopamine receptor (Homo sapiens), P14416. HEK293 TREx D2 cells, calcium flux, dopamine EC80. inhibition, % at 10 µM. actives 2% (n = 340,000). AID 485344, 2010; in the data active means inhibition above about 30%; inactive means below that, where a call was filed; further: 0% is about no effect
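Antagonism is scored as inhibition of an EC80 dopamine-evoked calcium signal in a force-coupled, tetracycline-inducible HEK293 T-REx D2 line, with compound present 180 s before agonist.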
D2 ag-2 = Beta-Arrestin HTS for Positive Allosteric Modulators of the Human D2 Dopamine Receptor: Agonists; D(2) dopamine receptor (Homo sapiens), P14416; DiscoveRx PathHunter D2 beta-arrestin, luminescence, 90 min; 100% = 57 uM dopamine signal; activation, % (test concentration not listed); AID 624465, 2012; actives 0.084% (n = 360,000); in the data active means activation above about 40%; inconclusive means between about 15% and that limit
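Agonist mode: compounds alone added to overnight-plated D2 PathHunter cells for 90 min at 37 C, with 57 uM final dopamine (EC100) defining full response. Beta-arrestin recruitment detected by chemiluminescent reagent, read after 1 h at ambient temperature.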
D2 PAM-1 = Beta-Arrestin HTS for Positive Allosteric Modulators of the Human D2 Dopamine Receptor: Potentiators | D(2) dopamine receptor (Homo sapiens), P14416 | DiscoveRx D2 beta-arrestin cells, luminescence, 90 min; 100% = 57 uM dopamine signal | potentiation, % (concentration not given with the values) | actives 0.23% (n = 360,000) | AID 624464, 2012; in the data active means potentiation above about 50%; inconclusive means mostly about 30% to 49%
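D2 cells co-treated with compound plus 50 nM dopamine (EC20) for 90 min at 37 deg C to detect potentiation. Beta-arrestin recruitment was read as enzyme-fragment luminescence after 1 h at ambient temperature. Full response was set by 57 uM dopamine.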
D2 PAM-2 = HTS Assay for Positive Allosteric Modulators of the Human D2 Dopamine Receptor: Primary Screen for Potentiators; HEK293 T-REx D2, calcium flux, EC20 dopamine potentiation; actives 0.34% (n = 340,000); potentiation, % at 10 µM;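 active means potentiation over 3 SD above the plate norm, cut at about 30% in these data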; further: 0% is about no effect
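Cells plated with tetracycline inducer and held overnight at 30 C; calcium dye loaded 30–90 min at room temperature; baseline taken, compound added and read 180 s; EC20 dopamine then added and read 180 s.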
* marks the source's active call; other numbers are inactive results.

What do the screens show for `OC(COCc1cccs1)CN1CCN(c2ccccc2Cl)CC1` (stereo unspecified)?
D2 ag-2: 3; D2 PAM-1: -31; D2 PAM-2: -24

How did O=C(CCNS(=O)(=O)c1ccc2c(c1)CCN2C(=O)C1CC1)N1CCN(c2ccccc2F)CC1 do in these assays?
D2 PAM-2: 11

Results for CCOC(=O)C1CCN(C(=O)CCc2nc3ccccc3[nH]2)CC1 ?
D2 ag-1: 0; D2 antagonist: 61*; D2 ag-2: 0; D2 PAM-1: -5; D2 PAM-2: 0

What do the screens show for `COc1cc(F)c(C2=CC(=O)C[C@H](c3ccc(Cl)cc3)C2)cc1F`?
D2 ag-1: 1; D2 antagonist: 35*; D2 ag-2: -5; D2 PAM-1: -11; D2 PAM-2: -7

How did COCCOC(=O)c1c(-c2ccccc2)c(-c2ccccc2)nn(C)c1=O do in these assays?
D2 ag-1: -1; D2 PAM-2: 0

Results for CC(=O)c1cccc(NC(=O)Nc2nnc(N3CCCC3)s2)c1 ?
D2 ag-1: 17; D2 PAM-2: -10

What do the screens show for `O=C(O)/C=C/C(=O)N1CCN(S(=O)(=O)c2cccc(C(F)(F)F)c2)CC1`?
D2 ag-1: 0; D2 antagonist: 31*; D2 ag-2: 3; D2 PAM-1: inconclusive; D2 PAM-2: 5

What do the screens show for `CCCCN(CCCC)CCNC(=O)Cn1nc(CC)n2c(cc3sccc32)c1=O`?
D2 ag-1: 0; D2 PAM-2: -24

How did CC(C)CCn1c(O)c(N=NC(=O)c2ccco2)c2ccccc21 do in these assays?
D2 ag-1: 3; D2 antagonist: 31*; D2 ag-2: -3; D2 PAM-1: -7; D2 PAM-2: -2

How did COc1ccc(C(CNC(=O)c2ccc3c(c2)OCCO3)N(C)C)cc1 (stereo unspecified) do in these assays?
D2 ag-1: 2; D2 antagonist: 45*; D2 ag-2: -1; D2 PAM-1: -15

How did CCOC(=O)/C(=C/C=C1\Sc2ccccc2N1CC)C(C)=O do in these assays?
D2 ag-1: 35*; D2 antagonist: 1; D2 ag-2: -4; D2 PAM-1: -2; D2 PAM-2: 1

What do the screens show for `CC(C)(C)c1ccc(C(=O)CSc2n[nH]c(=O)[nH]c2=O)cc1`?
D2 ag-1: 0; D2 antagonist: 31*; D2 ag-2: -3; D2 PAM-1: -1; D2 PAM-2: -8

Results for Cc1ccccc1S(=O)(=O)N(CC(O)CN1CCCCC1)c1ccccc1 (stereo unspecified) ?
D2 ag-1: 1; D2 antagonist: 54*; D2 ag-2: -1; D2 PAM-1: -12; D2 PAM-2: -17

Results for Cc1ccc(NC(=O)Cn2nc(C)c3nn(-c4ccc(Cl)cc4)c(C)c3c2=O)cc1F ?
D2 PAM-2: 7
